Screening data (PubChem BioAssay)
A selection: hits, their analogues and other compounds. The true share with any hit is near 6.8%.
HCV NS3h FP: hepatitis C NS3 helicase inhibition, primary screen; NS3h Cy5-dT15 DNA binding, fluorescence polarization; inhibition, % at 100 µM; 16,000 compounds, 1.6% hits;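 active means inhibition above the average over every tested compound plus 3 SD, cut at about 40% in these data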
Cy5 interf NS3h: enhances or quenches Cy5 fluorescence in NS3h assay | Cy5-dT15 DNA with NS3h, fluorescence interference; actives lie on both sides; signal over control mean, under 1 quenches | fluorescence interference ratio at 100 µM | 16,000 compounds, 6% hits;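 active means compound fluorescence over control fluorescence at most 0.8, a quencher, or at least a set upper limit, an enhancer; inactive means ratio between 0.8 and the set upper limit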
* marks the source's active call; other numbers are inactive results.

SMILES | HCV NS3h FP | Cy5 interf NS3h
COc1ccccc1N1C(=O)NC(=O)/C(=C\c2ccc(Br)cc2)C1=O | 19 | 0.92
CC1CCN(S(=O)(=O)c2ccc(NC(=O)c3ccc(-c4ccccc4)cc3)cc2)CC1 | -54 | 1.4*
CC(C)c1ccc(/C=C(\NC(=O)c2ccccc2)C(=O)NCCCN(C)C)cc1 | 7 | 0.99
N#CCCOCc1cccc2ccccc12 | 4 | 1
Cc1ccc(NCCC(=O)c2ccc(Br)cc2)cc1C | 13 | 0.95
CN(C)c1ccc(NC(=O)c2cc(Cl)ccc2Cl)cc1 | 45* | 0.99
CCCOc1ccc(C(=O)Nc2cccc(OC)c2)cc1 | 11 | 0.86
COc1cccc(NC2=C(Cl)C(=O)N(c3ccc(Br)cc3)C2=O)c1 | -5 | 1.1
O=[N+]([O-])c1cccc(C2=Nc3ccc([N+](=O)[O-])cc3ON2)c1 | 2 | 0.74*
O=C1OC2C=CC(Br)=CC2=CC1C(=O)N1CCSC1c1ccccc1Cl (centres undefined) | 21 | 0.73*
COc1ccc(OC)c(NC(=O)COc2ccc(Br)cc2C)c1 | -4 | 1
CS(=O)(=O)N1CCN(Cc2ccccc2C(F)(F)F)CC1 | 5 | 0.55*
CCOC(=O)COc1ccc(/C=C2\C(=O)NN(c3ccc(Cl)c(Cl)c3)C2=O)cc1OC | 18 | 0.8*
COc1ccc2c(=O)cc(C(Cl)(Cl)Cl)oc2c1 | 15 | 0.65*
CCOC(=O)C1=C(C)NC2=C(C(=O)c3ccccc32)C1c1ccc(OC)c(OC)c1 (centres undefined) | 1 | 0.98
O=C(Nc1ccc(F)c([N+](=O)[O-])c1)c1ccc2c(c1)OCCO2 | 22 | 0.87
CS(=O)(=O)N(CC(=O)N1CCOCC1)c1ccc(Cl)cc1 | 1 | 1
CC(=O)Nc1cc(-c2nc3ccccc3s2)ccc1Cl | 8 | 0.74*
COCCNC(=O)c1cc2n(n1)C(C(F)(F)F)CC(c1ccc(Cl)c(Cl)c1)N2 (centres undefined) | 12 | 0.96
Cc1ccc(/C=C2/SC(=S)NC2=O)s1 | 13 | 0.79*
Cc1ccc(NC(=O)c2ccc(I)cc2)cc1Cl | 4 | 1.1
CCOc1ccc(N(CC(=O)N2CCOCC2)S(C)(=O)=O)cc1 | 16 | 0.75*
Cc1nn(-c2ccc(Cl)c(Cl)c2)c(C)c1-c1cccc([N+](=O)[O-])c1 | 21 | 0.69*
COc1cc(CC(=O)N2CCOCC2)c(Cc2cc(OC)c(OC)cc2CC(=O)N2CCOCC2)cc1OC | -6 | 1
O=C1CCCC2=C1C(c1ccc3c(c1)OCO3)Nc1ccc3ccccc3c12 (centres undefined) | 21 | 0.72*
SMILES | HCV NS3h FP | Cy5 interf NS3h
COc1ccc(CNC(=O)C(=O)Nc2ccccc2C)cc1 | 4 | 1.1
N#Cc1cc([N+](=O)[O-])ccc1N=Cc1ccc(C#Cc2ccccc2)cc1 | 10 | 0.79*
O=C(/C=C/c1ccc(S(=O)(=O)Nc2ccccc2)cc1)C1C(=O)c2ccccc2C1=O | -38 | 0.47*
CCOC(=O)C1=C(C)N=c2s/c(=C/c3ccc(I)o3)c(=O)n2C1c1ccccc1OC (centres undefined) | 13 | 0.73*
COc1ccc2nc(NC(=S)NC(=O)c3ccc(Cl)cc3)sc2c1 | -4 | 1.1
CCOc1ccc(C=C2C(=O)NC(=O)NC2=O)cc1OCC | 18 | 1.1
Cc1ccc(N2C(=O)c3ccc4c5c(ccc(c35)C2=O)CC4)c(C)c1 | 8 | 1
Cc1ccc(-n2c(=O)c3cc4c(=O)n(-c5ccc(C)c(C)c5)c(=O)c4c(C(=O)c4ccccc4)c3c2=O)cc1C | 10 | 1.1
CCN(CC)c1ccc(/C=C2\C(=O)NC(=O)N(c3ccccc3OC)C2=O)cc1 | 4 | 1.1
CNC(=O)C(C)NC(=O)C12CC3CC(CC(C3)C1)C2 (centres undefined) | 0 | 1.1
CCOc1ccc(/C=C2\C(=O)NC(=O)N(c3ccc(Cl)cc3)C2=O)cc1Cl | 26 | 1
CCc1ccc(C(=O)/C=C/c2cn(-c3ccccc3)nc2-c2ccccc2)cc1 | 10 | 1.1
Oc1ccc(Br)cc1CN1CCN(Cc2cccc3ccccc23)CC1 | -8 | 0.93
NC(=O)CN1C(=O)/C(=C2\SC(=S)N(Cc3ccccc3)C2=O)c2ccccc21 | 7 | 0.8*
COc1cc(NC(=O)c2cc3n(n2)C(C(F)(F)F)CC(c2ccc(Br)cc2)N3)cc(OC)c1OC (centres undefined) | 17 | 0.91
COc1ccc(/C=c2/sc3nc(-c4ccc(C(C)(C)C)cc4)nn3c2=O)cc1 | 7 | 0.98
O=C(CSc1nnc(-c2ccco2)n1-c1ccccc1)NCc1ccccc1 | -2 | 0.91
O=C(Nc1cccc(NC(=S)NC(=O)c2ccco2)c1)c1cccc(Cl)c1 | -6 | 1.1
CCOc1cccc(C(=O)Nc2ccc3nn(-c4ccc(F)cc4)nc3c2)c1 | -24 | 1.1
CCOc1ccc(-c2cc(C)n3nc(C(=O)N(C)Cc4ccccc4)cc3n2)cc1 | 23 | 0.97
Cn1c2nc(-[n+]3ccccc3)nc-2c([O-])n(C)c1=O | -12 | 0.97
COC(=O)C1=C(C)N=c2s/c(=C/c3ccc4c(c3)OCO4)c(=O)n2C1c1cccs1 (centres undefined) | 10 | 1.1
Nc1nc2c(s1)-c1ccccc1CC2 | 29 | 1.2*
